Assay outcomes deposited in PubChem by National Center for Advancing Translational Sciences (NCATS).
Most compounds without a hit are left out; they make up all but 21% or so of the library.
Pf growth 48h – inhibits P. falciparum growth in the first generation, 48 h. Potency, µM (titrated, usually from 28.7 µM), for the others: at the top dose activity change, negative = inhibition, most hits filed as inhibitors. 310,000 compounds, 5.9% hits. P. falciparum luciferase growth in erythrocytes, 48 h; further: potency means the concentration at half of the fitted maximal effect; on the % scale 0 is the no-effect control and ±100 the full control effect
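Firefly luciferase activity from engineered P. falciparum reports growth; inhibitors lower the luminescent signal. Cultures contained 2% hematocrit erythrocytes at 0.1% final parasitemia.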
Pf growth 96h – P. falciparum growth inhibition at 96 hours; P. falciparum luciferase reporter growth, 96 h; Potency, µM (doses to about 28.7 µM), for the others: top-dose activity change, negative = inhibition, usual class: inhibitors; 320,000 compounds, 6.9% hits; AID 504834; further: potency means the concentration at half of the fitted maximal effect; on the % scale 0 is the no-effect control and ±100 the full control effect
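Parasite growth measured via integrated firefly luciferase reporter in P. falciparum. Infected erythrocytes at 2% hematocrit, 0.05% parasitemia final were treated 96 hours at 37 C under 5% CO2, and luminescence was read.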
Giardia FBPA inh – blocks Giardia fructose-bisphosphate aldolase activity; A8B2U2; purified Giardia FBPA; Potency, µM (doses to about 59.6 µM), for the others: top-dose activity, negative = inhibition, actives largely listed as inhibitors; 290,000 compounds, 0.71% hits; further: potency means the concentration at half of the fitted maximal effect; on the % scale 0 is the no-effect control and ±100 the full control effect; nearly all actives have a fitted effect of over 55% in size
Target sequence (A8B2U2 whole entry, looked up): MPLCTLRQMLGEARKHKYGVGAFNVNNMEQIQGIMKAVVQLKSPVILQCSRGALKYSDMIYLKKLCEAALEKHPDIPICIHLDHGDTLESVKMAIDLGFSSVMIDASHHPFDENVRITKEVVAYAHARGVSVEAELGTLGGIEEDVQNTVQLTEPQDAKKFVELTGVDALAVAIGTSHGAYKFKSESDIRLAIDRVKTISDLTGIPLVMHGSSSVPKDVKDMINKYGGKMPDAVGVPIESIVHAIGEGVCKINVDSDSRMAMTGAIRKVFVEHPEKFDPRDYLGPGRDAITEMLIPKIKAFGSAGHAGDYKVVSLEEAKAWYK
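Giardia FBPA (40 nM reagent) was preincubated 10 min at RT with compound (up to 57.5 uM final), then substrate plus GAPDH/TPI/NAD/arsenate coupling system with diaphorase/resazurin was added; resorufin fluorescence (525/598 nm) was read after 20 min.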
CHX counter – counter-screen for Shiga toxin inhibitors: cycloheximide protein synthesis inhibition; cell reporter, cycloheximide protein synthesis inhibition counterscreen; max response, %; 300,000 compounds, 12% hits; AID 2314; in the data active means max response mostly above about 13%, no sharp cut-off; inactive means mostly below about 14%; further: read at 38.3 µM for the half of the compounds with a filed dose; 0% is about no effect
NS1 inh – inhibitors of influenza NS1 protein function; Potency, µM (highest dose often 46.1 µM), inactives show at the top dose activity, positive = more growth; 270,000 compounds, 0.4% hits; calls by dose curve; further: potency means the concentration at half of the fitted maximal effect; actives are rising curves; nearly all actives have a fitted effect of over 50% in size
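OD600 was taken as the measure of yeast growth restored by compound in an NS1-expressing S. cerevisiae strain. Cells had been washed out of glucose medium and diluted 1:100 into galactose -URA medium, pH 6.0.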
Shiga toxin inh – Shiga toxin inhibition; Vero cells, Shiga toxin protein synthesis inhibition reporter; inhibition, % at 38.7 µM; 290,000 compounds, 9.2% hits; in the data active means inhibition mostly above about 28%, no sharp cut-off; inactive means mostly below about 43%; further: 0% is about no effect
Starred values were filed as active, the others as inactive; ? = inconclusive; · = not tested or not shown; + = active, no number; [ ] = remark or other dose. Unless noted, the call rests on the fitted dose curve; in most records, active means well fitted curve in the direction sought with a large enough effect; inconclusive means small, poorly fitted or top-dose-only effect, or another doubt; inactive means no such curve, though single readings can be large; an effect the other way counts as inactive or inconclusive.

SMILES | Pf growth 48h | Pf growth 96h | Giardia FBPA inh | CHX counter | NS1 inh | Shiga toxin inh
COc1ccc(-n2nc3cc(C)c(N)c(Br)c3n2)cc1 | 20% | ? | 7.1µM* | 63* | -35% | 128*
O=C(CSc1ncccn1)NC(=O)Cc1ccccc1 | 21% | 37% | · | · | · | ·
CCOC(=O)c1c(C)nc2c(c1-c1cc(OC)ccc1OC)C(=O)c1ccccc1-2 | -8% | -2% | -5% | -1 | -6% | -10
Cc1ccc(CCNC(=O)CC(C)CC2=NS(=O)(=O)c3ccccc3N2)cc1 (centres undefined) | ? | ? | · | -6 | 4% | 2
Cc1ccsc1/C=N/NC(=O)c1ccc2c(c1)OCCO2 | 161% | 20% | -6% | 23* | -38% | 23
CNS(=O)(=O)c1cccc(C(=O)OCC(=O)c2ccc(S(=O)(=O)N3CCCCC3)cc2)c1 | 13µM* | ? | · | · | · | ·
COc1ccc(CC2(CO)CCN(S(=O)(=O)c3c(C)nn(C)c3C)CC2)cc1 | 0% | 219% | 4% | -3 | -3% | -8
Cc1ccc(NC(=O)C2CCCCC2)c(O)c1 | 30% | -20% | -12% | 21* | 4% | 41
CCn1cc(/C=N/O)c(C)n1 | -8% | · | 6% | -1 | -4% | -8
O=C(c1ccco1)N1CCn2c1nc1ccccc12 | 57% | 14% | 0% | 29* | -13% | 53*
CCOc1cc(CO)cc(Br)c1OCC(=O)Nc1ccccc1C | -17% | 61% | 6% | -2 | -4% | -9
COC12C(COC(N)=O)C3=C(C(=O)C(C)=C(N)C3=O)N1CC1C2N1C (centres undefined) | 0.93µM* | ? | ? | -1 | 2% | 1
CC(/C=C/c1ccccc1)=N\NC(=O)CCc1ccccc1 | ? | 32% | -3% | 7 | 0% | 16
COc1ccc(-c2nnc3n2N=C(c2ccccc2OC)CS3)cc1 | · | · | 0% | 6 | · | 8
O=C(c1cccc(Cl)c1)C1CCCN(S(=O)(=O)c2ccccc2)C1 (centres undefined) | ? | -6% | · | -3 | -8% | -18
C/C(N)=C(/C#N)C(=O)COC(=O)c1ccccc1O | 38% | 56% | 6% | 24* | 7% | +
CC(C)Oc1ccc(C(CC(=O)NCCCN(C)C)c2ccc(F)cc2)cc1 (centres undefined) | ? | 12µM* | 2% | -2 | -6% | 15
O=S(=O)(Nc1cccc(-c2ccc(N3CCCCCC3)nn2)c1)c1ccccc1F | 99% | 15µM* | 9% | 32* | -5% | 110*
Cc1ccc(CNS(=O)(=O)c2ccc3c(c2)CCN3C(=O)C2CCC2)cc1 | 18% | 13µM* | · | -1 | -5% | -2
Cc1cc2nc(-c3ccc(NC(=O)C(C)C)cc3)oc2cc1C | 300% | · | 3% | 54* | ? | 80*
O=C(c1ccccc1)N1CCN(CC(O)COc2ccc(Br)cc2)CC1 (centres undefined) | -6% | 9.3µM* | -9% | -3 | ? | ·
CCOc1ccc2nc(SCC(=O)NCc3ccco3)sc2c1 | 8.3µM* | -6% | 2% | 18* | -21% | 45
O=C(OCc1cccc([N+](=O)[O-])c1)c1ccc[nH]c1=O | 3% | 25% | 7% | -5 | 7% | 18
CN(C)C(=S)Nc1nc2ccccc2s1 | -25% | -34%[1.15 µM] | ? | 38* | -62% | 104*
CCN1C(=O)/C(=C/c2nc3ccccc3c(=O)[nH]2)c2ccccc21 | -2% | 20% | 2% | 26* | 6% | -3
SMILES | Pf growth 48h | Pf growth 96h | Giardia FBPA inh | CHX counter | NS1 inh | Shiga toxin inh
COc1ccccc1S(=O)(=O)Cc1ccc(C(=O)NCCCN2CCN(c3ccc(F)cc3)CC2)o1 | ? | ? | 3% | -3 | 0% | -23
O[C@H](COc1ccccc1)CN1CCCCC1 | · | · | · | · | 1% | ·
C=CCNC(=O)c1cc2c(=O)n3cc(C)ccc3nc2nc1NCC1CCCO1 (centres undefined) | 8% | 4.1µM* | 1% | -4 | -2% | -8
COc1ccc(C)cc1N(C(=O)c1cccc(F)c1)c1nc2ccccc2s1 | ? | ? | -7% | -1 | 10% | -4
CCOC(=O)c1cc2[nH]c3ccccc3c2[n+](-c2ccc([N+](=O)[O-])cc2)c1C | 2.6µM* | ? | -5% | -3 | 18% | -13
COc1ccccc1C(=O)NC(=O)Nc1nc(-c2ccccc2)cc(C(F)(F)F)n1 | 3.7µM* | 3.7µM* | -12% | -1 | 0% | 2
CCN(Cc1ccccc1)C(=O)CCS(=O)(=O)c1ccc2c(c1)CCN2C(C)=O | -13% | ? | 13% | -1 | 7% | -2
CCCNc1nc(Cl)nc(Nc2ccc(Cl)cc2)n1 | 28% | 0% | 9% | 15* | -45% | 8
CCOC(=O)c1sc(=S)n(-c2ccc(C)cc2)c1SC | 1.2µM* | 0.47µM* | 12% | 6 | 15% | 15
COc1ccc(-c2nc3c(c4c2C[C@H](c2ccccc2)OC4)CN(S(=O)(=O)c2ccc(Cl)c4nonc24)CC3)c(C)c1 | · | · | -1%[12.9 µM] | · | · | ·
Cc1ccc(-c2cc(-c3ccccc3)cc(-c3ccccc3)[n+]2-c2ccccc2C(=O)O)cc1 | 10µM* | 2.9µM* | · | · | · | ·
CCC(C)Nc1nc(OC(C(F)(F)F)C(F)(F)F)nc(OC(C(F)(F)F)C(F)(F)F)n1 (centres undefined) | 3% | ? | -8% | 14 | 7% | 13
COc1cccc(-c2cncnc2Nc2ccc(F)cc2)c1 | · | · | -8% | · | · | ·
CN(C)C(=O)N1CCCC(C(=O)NCc2ccccc2)C1 (centres undefined) | 20% | 4% | 1% | -3 | -7% | -2
COCCn1c(=O)c(-c2ccc(OC)cc2)nc2cnc(N3CCOCC3)nc21 | · | · | 5% | · | · | ·
COc1cccc(Cn2c(=O)c(-c3ccccc3)nc3cncnc32)c1 | · | · | 0% | · | · | ·
CCc1ccccc1NC(=O)Nc1cc(F)ccc1F | ? | 1% | -6% | 8 | -5% | 26
Cc1ccc(C(=O)NC(=S)Nc2cc(-c3nc4ccccc4s3)ccc2C)cc1 | 83% | ? | 1% | 65* | 15% | 117*
Cc1ccc(/C(N)=N/OC(=O)c2ccc3c(c2)OCO3)cc1 | ? | 5.9µM* | 0% | 74* | -45% | 98*
COc1cc(OC)cc(C(=O)N2CC(=O)Nc3ccccc32)c1 | -24% | ? | 2% | -1 | 13% | -15
Cc1ccc(NC(=O)C(=O)NCCc2c[nH]c3ccccc23)c(C)c1 | -23% | 16% | 5% | 4 | · | -8
CCOc1ccccc1OCCn1nnc2ccccc21 | 0% | 10µM* | -5% | 8 | 1% | 22
O=C(Nc1ccncc1)c1ccc(Cl)c(Cl)c1 | ? | 2.9µM* | -12% | 13 | -63% | 28
CC(C)N1C(=O)S/C(=C/c2ccccc2OCc2ccc(C(=O)O)cc2)C1=O | -13% | 55% | 17% | 20 | · | 32*
NC(=O)CC(NC(=O)Cc1ccc(Cl)cc1)c1ccc(NC2CCCCCCC2)c([N+](=O)[O-])c1 (centres undefined) | -4% | 0% | 3% | -3 | 11% | -2
CCOC(=O)c1cnc(-n2nc(C)cc2C)nc1NCc1ccccc1 | 1.7µM* | 15% | -1% | 1 | -110% | 11
